Molecules are shown by their SMILES. This is part of a sample that, as a whole, favours compounds with a hit. Of some 83,000 tested, about 20% had one in any assay.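 In brief: 96-well plates, 48 h treatment, single concentration, percent growth endpoint.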 Unmarked numbers belong to inactive results. The source made the active and inactive calls. Rule for the calls: active = growth percent below 10; inactive = the rest.

Nine compounds from PubChem BioAssay (NCI) can be followed below.

Assay in all cases: NCI-60 one-dose screen, 48 h (100 = growth as untreated, 0 = no growth, -100 = all killed)
Conditions in all cases: 10 µM unless noted

In experiment [1] the test system is SR leukemia.
For experiment [2], the system named is RPMI-8226 leukemia.
Experiment [3] relates to OVCAR-8 ovarian.
Experiment [4] concerns OVCAR-5 ovarian.
The test system of experiment [5] is OVCAR-4 ovarian.
Experiment [6] has as its system SK-OV-3 ovarian.
Experiment [7] has as its system IGROV1 ovarian.
For experiment [8], the system named is OVCAR-3 ovarian.
In experiment [9] the test system is HS 578T breast.
For experiment [10], the system named is NCI/ADR-RES ovarian.
Experiment [11] relates to MDA-MB-435 melanoma.
Experiment [12] relates to SW-620 colon.
For experiment [13], the system named is MCF7 breast.
In experiment [14] the test system is HCC-2998 colon.
Experiment [15] deals with KM12 colon.
Experiment [16] deals with T-47D breast.
The test system of experiment [17] is BT-549 breast.
Experiment [18] relates to HCT-116 colon.

Turning to `Fc1ccc(Nc2nc3nonc3nc2Nc2ccc(F)cc2)cc1`, the growth is 7.15% (active) in experiment [1]; 6.64% (active) in experiment [2]; 8.53% (active) in [3]; -16.7% (active) in [4]; 5.75% (active) in experiment [5]; 3.75% (active) in experiment [6]. For the same compound, the growth in experiment [7] is 32.6%; in experiment [8], 1.97% (active); in [9], -1.86% (active); in experiment [10], 3.98% (active); in [11] it was 5.74% (active); in experiment [12] it was 9.46% (active). For the same compound, the growth was 3.66% (active) in experiment [13], 13.1% in experiment [14] and 3.91% (active) in experiment [15].
As to `CCCCNC(=O)c1cc(NCc2cc(O)ccc2O)ccc1O`, the growth in experiment [1] was 41.1%; in experiment [2], 19.3%; in experiment [3], 87.6%; in [4], 107%; in [5], 90.8%; in experiment [6], 85.8%. The growth in experiment [7] is 98.4%; in experiment [9], 88%; in [10], 95%; in experiment [16], 58.1%; in experiment [17], 46.1%; in experiment [11] it was 96.8%. Also, the growth was 110% in [12], 67.7% in experiment [13], 86.2% in [18] and 96.4% in experiment [14].
As to `Cc1nc(C)c(-c2nn3c(-c4cccc(F)c4)nnc3s2)s1`, the growth in [1] is 69.3%; in [2] it was 96.2%; in experiment [3] it was 94.7%; in experiment [4], 112%; in experiment [5] it was 112%; in experiment [6], 104%. The growth in [7] was 106%; in experiment [8] it was 113%; in experiment [9], 105%; in experiment [11], 95.2%; in experiment [12] it was 96.8%; in experiment [13] it was 99.8%. Further, in experiment [14], the growth was 105%.
As for `CCN(CC)CCCC(C)NCc1ccccc1` (centres undefined), the growth in experiment [1] is 111%; in experiment [2], 107%; in experiment [3], 93.7%; in experiment [4] it was 97.6%; in experiment [5], 105%; in experiment [6], 118%. In addition, the growth is 95.6% in experiment [7]; 115% in experiment [9]; 106% in experiment [10]; 105% in experiment [16]; 85.2% in [17]; 100% in experiment [11]. Moreover, the growth in [12] was 105%; in experiment [13], 93.8%; in experiment [18], 90.8%; in [14], 99.5%; in experiment [15], 96.9%.
In the case of `CCNCCNc1cc(-c2ccc(C#N)cc2)c(C#N)c2nc3ccccc3n12`, the growth in experiment [1] is -1.04% (active); in experiment [2] it was 51.6%; in [3], 38.7%; in [4], 75.6%; in [5] it was -34% (active); in experiment [6], 87.4%. The growth in [7] was 47.7%; in experiment [8], -47.7% (active); in experiment [10], 60.9%; in experiment [16], 37.5%; in [17], 40.4%; in [11] it was 13.9%. Also, the growth is -30.2% (active) in experiment [12]; 57.8% in [13]; -27.2% (active) in experiment [18]; 41% in experiment [14]; 29% in experiment [15].
In the case of `C[N+](C)(C)CCOC(OCC[N+](C)(C)C)(c1ccccc1)c1ccccc1`, the growth was 89.5% in experiment [1]; 106% in [2]; 105% in experiment [3]; 104% in [4]; 107% in [5]; 103% in [6]. Also, the growth in experiment [7] was 124%; in experiment [9], 115%; in experiment [10], 97.9%; in experiment [16] it was 106%; in [17], 101%; in experiment [11] it was 121%. Moreover, the growth in experiment [12] was 103%; in experiment [13], 92.8%; in [18] it was 105%; in experiment [14], 97%.
Regarding `CCNCCNc1cc(-c2ccc(C(F)(F)F)cc2)c(C#N)c2nc3cc(Cl)c(Cl)cc3n12`, the growth is -49.2% (active) in experiment [1]; -41.6% (active) in [2]; -64.1% (active) in experiment [3]; -92.3% (active) in experiment [4]; -81.9% (active) in experiment [5]; 67.6% in [6]. Further, the growth was -77.8% (active) in experiment [7]; -88.4% (active) in [8]; -53.2% (active) in [9]; -53.2% (active) in [16]; -2.28% (active) in experiment [17]; -92.6% (active) in experiment [11]. The growth in [12] was -81.8% (active); in experiment [13], -70.6% (active); in [18] it was -88.3% (active); in experiment [14], -88.9% (active); in experiment [15], -77.7% (active).
Regarding `COc1ccc(C2CC(c3ccc4ccccc4c3)=NN2c2nc(O)c(C3=c4cc(Cl)ccc4=NC3=O)s2)cc1` (centres undefined), the growth in experiment [1] was -34.4% (active); in experiment [2] it was -3.59% (active); in [3], -16.1% (active); in [4] it was -7.92% (active); in [5] it was -61.5% (active); in experiment [7], -11.5% (active). Besides, the growth is -83.1% (active) in [8]; -5.85% (active) in experiment [9]; 58.8% in [10]; -79.9% (active) in experiment [16]; -26% (active) in experiment [17]; -64.6% (active) in [11]. The growth was -42.4% (active) in experiment [12], -22.4% (active) in experiment [13], -54.1% (active) in experiment [14] and -59.3% (active) in [15].
On to `N#Cc1c(NC(=O)c2ccccc2I)sc2c1CCCC2`, for which the growth in experiment [1] is 38.6%; in [2], 46.4%; in experiment [3], 51.4%; in [4], 70.8%; in experiment [5], 79.9%; in experiment [7], 50.6%. Besides, the growth is 15.7% in [8]; 32.1% in [9]; 13.2% in [10]; 61.4% in experiment [16]; 52.2% in experiment [17]; -4.69% (active) in experiment [11]. Further, the growth in experiment [12] is 21%; in [13], 15%; in experiment [18] it was 26.4%; in experiment [14] it was 71.6%; in experiment [15], 34.2%.
